Laboratory results taken from PubChem BioAssay.
The other results are listed elsewhere or left out. Values without a mark were called inactive. The source made the active and inactive calls.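 How the source made its calls, unless noted: active means mean inhibition above about 50% in the one-dose retest (limit read from the data); inactive means the rest.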

Tests used:
[1] = biological target: Sentrin-specific protease 8 (Homo sapiens) (UniProt Q96LD8); assay: human SENP8 peptidase blockers, hit retest – biochemical, luminescence, single concentration, confirmation (AID 488912;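 active means mean inhibition across replicates above about 50%, limit read from the data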); details: Recombinant SENP8, Z-RLRGG-aminoluciferin luminescence, 60 min; at 12.5 µM; active compounds read high
[2] = biological target: Sentrin-specific protease 6 (Homo sapiens) (UniProt Q9GZR1); assay: inhibition of human SENP6 catalytic domain – biochemical, luminescence, single concentration, confirmation (AID 488915); details: recombinant SENP6, Z-RLRGG-aminoluciferin luminescence; at 12.5 µM; active compounds read high
[3] = biological target: Sentrin-specific protease 7 (Homo sapiens) (UniProt Q9BQF6); assay: human SENP7 peptidase blockers, hit retest – biochemical, luminescence, single concentration, confirmation (AID 488917); details: recombinant SENP7, Z-RLRGG-aminoluciferin luminescence, 40 min; at 12.5 µM; active compounds read high
[4] = biological target: Caspase-3 (Homo sapiens) (UniProt P42574); assay: human caspase-3 activity blockade, out-of-family – biochemical, single concentration, selectivity assay for SENP inhibitor project, confirmation (AID 488918;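 active means mean inhibition above about 50%, limit read from the data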;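 further: plate controls were enzyme with DMSO for no effect and wells without caspase-3 for full effect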); details: purified caspase-3, Z-DEVD-aminoluciferin luminescence, 60 min; at 12.5 µM; active compounds read high
[5] = Ultra-Glo luciferase signal interference – biochemical, single concentration, SENP8 reaction pre-completed, artefact control for SENP inhibitor project, confirmation (AID 488919;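 active means mean inhibition above about 50% when retested at one dose, limit read from the data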;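 further: plate controls were DMSO wells with completed reaction for no effect and substrate without enzyme for full effect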); details: Pre-incubated SENP8/Z-RLRGG-aminoluciferin, luciferase luminescence interference; at 12.5 µM; active compounds read high
[6] = apoptosome-driven caspase-3 activation blockers – biochemical, fluorescence, DEVD-Rh110, 20 µM, confirmation (AID 504614;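 active means mean inhibition of at least 40% at 20 µM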;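 further: plate controls were DMSO wells for no effect and DEVD-CHO caspase inhibitor control wells for full effect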); details: reconstituted apoptosome, caspase-3 DEVD-Rh110 fluorescence; at 20 µM; active compounds read high
[7] = detection-step artefacts after completed caspase reaction – biochemical, fluorescence, Rh110, 20 µM, artefact control for Apaf-1 inhibitor project, confirmation (AID 504615;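 active means signal rise of 40% or more at 20 µM, treated as a fluorescence artifact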); details: quenched caspase reaction, at 20 µM, active compounds read high

Chain of Sentrin-specific protease 6 (Homo sapiens) (Q9GZR1 628-1112 limits assumed): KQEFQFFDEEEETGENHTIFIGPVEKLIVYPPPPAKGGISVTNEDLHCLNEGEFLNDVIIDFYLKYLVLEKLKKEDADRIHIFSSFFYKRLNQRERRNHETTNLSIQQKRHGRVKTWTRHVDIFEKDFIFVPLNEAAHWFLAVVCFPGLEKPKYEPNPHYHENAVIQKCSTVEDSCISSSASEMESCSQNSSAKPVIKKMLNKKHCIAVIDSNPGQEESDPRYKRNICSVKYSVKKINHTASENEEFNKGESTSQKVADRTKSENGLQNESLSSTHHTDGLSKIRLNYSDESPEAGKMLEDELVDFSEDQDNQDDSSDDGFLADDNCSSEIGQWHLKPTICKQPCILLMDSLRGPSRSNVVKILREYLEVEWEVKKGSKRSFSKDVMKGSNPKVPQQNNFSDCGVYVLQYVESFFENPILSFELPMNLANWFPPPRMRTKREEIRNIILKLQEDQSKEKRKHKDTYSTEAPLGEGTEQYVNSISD
Chain of Caspase-3 (Homo sapiens) (P42574 28-227 limits assumed): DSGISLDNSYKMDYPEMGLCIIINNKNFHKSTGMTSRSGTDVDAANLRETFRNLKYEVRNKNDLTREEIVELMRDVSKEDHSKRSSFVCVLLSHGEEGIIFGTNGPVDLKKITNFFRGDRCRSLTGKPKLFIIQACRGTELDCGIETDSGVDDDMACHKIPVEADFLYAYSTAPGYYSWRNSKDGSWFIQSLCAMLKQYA
Chain of Sentrin-specific protease 8 (Homo sapiens) (Q96LD8 whole entry, looked up, the tested form may be a part): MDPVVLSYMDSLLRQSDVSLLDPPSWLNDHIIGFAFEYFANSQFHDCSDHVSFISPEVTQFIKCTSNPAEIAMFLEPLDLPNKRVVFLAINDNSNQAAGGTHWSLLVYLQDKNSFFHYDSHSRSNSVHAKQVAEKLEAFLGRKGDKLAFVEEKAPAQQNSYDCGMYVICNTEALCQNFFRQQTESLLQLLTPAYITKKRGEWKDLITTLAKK
Chain of Sentrin-specific protease 7 (Homo sapiens) (Q9BQF6 706-1050 limits assumed): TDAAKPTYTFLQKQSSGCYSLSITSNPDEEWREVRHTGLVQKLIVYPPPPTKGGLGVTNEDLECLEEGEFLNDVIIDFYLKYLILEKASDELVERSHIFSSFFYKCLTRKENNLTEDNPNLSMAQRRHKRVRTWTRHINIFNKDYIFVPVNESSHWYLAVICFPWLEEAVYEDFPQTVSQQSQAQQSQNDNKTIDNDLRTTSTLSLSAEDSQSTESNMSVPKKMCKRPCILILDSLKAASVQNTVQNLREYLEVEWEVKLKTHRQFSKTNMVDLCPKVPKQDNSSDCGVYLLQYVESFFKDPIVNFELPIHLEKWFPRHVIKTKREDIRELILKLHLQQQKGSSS

Cc1ccc(S(=O)(=O)Nc2nc3ccccc3nc2N2CCc3ccccc3C2)cc1
inhibition [1]: -9.3% | inhibition [2]: -1.3% | inhibition [3]: -5.2% | inhibition [4]: 4.5% | inhibition [5]: 4.3%

Nc1ncc(-c2cc3ccccc3oc2=O)s1
inhibition [1]: 92.7% (active) | inhibition [2]: 92.8% (active) | inhibition [3]: 102% (active) | inhibition [4]: 94.6% (active) | inhibition [5]: 91.7% (active)

N#Cc1c(N2CCCCC2)nc(N)c2c(N)nc(SCC(=O)O)cc12
inhibition [1]: 11.2% | inhibition [2]: 72.6% (active) | inhibition [3]: 61.9% (active) | inhibition [4]: 0.8% | inhibition [5]: -0.2% | inhibition [6]: 31.3% | activation (fluorescence interference) [7]: 7.18%

Cc1ccc(O)c(CNc2nc3ccccc3n2C)c1
inhibition [1]: -5% | inhibition [2]: -7.9% | inhibition [3]: 7.6% | inhibition [4]: 8.9% | inhibition [5]: -0.5%

CC1=NN(C(N)=S)C(=O)C1N=Nc1cc(Cl)ccc1Cl (stereo unspecified)
inhibition [1]: -5.4% | inhibition [2]: -1.7% | inhibition [3]: 1.9% | inhibition [4]: -1.2% | inhibition [5]: 1.2%

C=CCNC(=S)N1CCN(CCN=Cc2c(C)[nH]n(-c3ccc([N+](=O)[O-])cc3)c2=O)CC1
inhibition [1]: 0.7% | inhibition [2]: 21.1% | inhibition [3]: 28% | inhibition [4]: 56.6% (active) | inhibition [5]: 16.9%

CC(C)N(C(=O)Cn1cc(SCC(=O)N2CCCC2)c2ccccc21)C(C)C
inhibition [1]: -29.2% | inhibition [2]: -18.1% | inhibition [3]: -8.3% | inhibition [4]: -6.3% | inhibition [5]: -6.7%

O=[N+]([O-])c1ccc2nc(-c3ccccn3)[nH]c2c1
inhibition [1]: 57.8% (active) | inhibition [2]: 56% (active) | inhibition [3]: 82.6% (active) | inhibition [4]: 81.5% (active) | inhibition [5]: 48.8%

Cc1cccc(/C=N/NC(=O)CNc2cccc3ccccc23)n1
inhibition [1]: 13.1% | inhibition [2]: 12.9% | inhibition [3]: 3.9% | inhibition [4]: -0.3% | inhibition [5]: 1.6%

O=C(O)/C=C/C(=O)NNc1ccc([N+](=O)[O-])cc1
inhibition [1]: 67.5% (active) | inhibition [2]: 65.4% (active) | inhibition [3]: 92.5% (active) | inhibition [4]: 88.6% (active) | inhibition [5]: 79.3% (active)

Cn1cccc1C(=O)OCC(=O)c1ccc(Br)s1
inhibition [1]: 78.3% (active) | inhibition [2]: 78.3% (active) | inhibition [3]: 95.5% (active) | inhibition [4]: 77.3% (active) | inhibition [5]: 54.7% (active)

CCNc1nc(N)nc(Oc2ccc(OCC)nn2)n1
inhibition [1]: 6.2% | inhibition [2]: 8.1% | inhibition [3]: -2% | inhibition [4]: 3.8% | inhibition [5]: 0.2%

O=C1C(=O)N(CCCN2CCOCC2)C(c2ccc([N+](=O)[O-])cc2)/C1=C(\O)c1ccc2c(c1)OCCO2 (stereo unspecified)
inhibition [1]: -13.1% | inhibition [2]: -8.9% | inhibition [3]: -9% | inhibition [4]: -4.4% | inhibition [5]: -12.5%

O=C(Nc1ccc(C2CC2(Cl)Cl)cc1)c1cccc([N+](=O)[O-])c1 (stereo unspecified)
inhibition [1]: 57.6% (active) | inhibition [2]: 60.1% (active) | inhibition [3]: 87.5% (active) | inhibition [4]: 36.1% | inhibition [5]: 29.5%

C/C(=N\NC(=O)CNc1cccc2ccccc12)c1ccc(Br)s1
inhibition [1]: -9.7% | inhibition [2]: -9.8% | inhibition [3]: -3.4% | inhibition [4]: -2.4% | inhibition [5]: -7.4% | inhibition [6]: 13.9% | activation (fluorescence interference) [7]: 3.87%

Clc1ccc(Nc2ccc3ccccc3n2)cc1
inhibition [1]: 87.7% (active) | inhibition [2]: 88.2% (active) | inhibition [3]: 97.8% (active) | inhibition [4]: 48.8% | inhibition [5]: 71.2% (active)

O=c1c(-c2cccc(Cl)c2)c[nH]n1-c1ccccc1
inhibition [1]: 63.9% (active) | inhibition [2]: 61.4% (active) | inhibition [3]: 80.8% (active) | inhibition [4]: 76.2% (active) | inhibition [5]: 63.8% (active)

CCc1ccc(C(=O)COC(=O)c2ccco2)cc1
inhibition [1]: 62.7% (active) | inhibition [2]: 62% (active) | inhibition [3]: 83.3% (active) | inhibition [4]: 74.5% (active) | inhibition [5]: 68% (active)

Nc1ccccc1/C=N\N=C/c1ccccc1N
inhibition [1]: 52.9% (active) | inhibition [2]: 45.3% | inhibition [3]: 85.6% (active) | inhibition [4]: 68.3% (active) | inhibition [5]: 3.9%

COc1ccc(Cc2nnc(SCC(=O)c3cccc([N+](=O)[O-])c3)n2C)cc1
inhibition [1]: -3.9% | inhibition [2]: 1.7% | inhibition [3]: 6.9% | inhibition [4]: 4.6% | inhibition [5]: -2.3%

O=C(N/N=C/c1cccnc1)c1cc2ccccc2cc1O
inhibition [1]: 25.3% | inhibition [2]: 22.6% | inhibition [3]: 72.3% (active) | inhibition [4]: 61.6% (active) | inhibition [5]: 53.8% (active)

CC(=O)Oc1ccc2c(c1)C(=O)c1ccccc1C2=O
inhibition [1]: 38.1% | inhibition [2]: 43.9% | inhibition [3]: 67.4% (active) | inhibition [4]: 57.6% (active) | inhibition [5]: 25.6%

Cc1ccc(S(=O)(=O)C(C#N)c2nc3ccccc3nc2N2CCCC2)cc1C (stereo unspecified)
inhibition [1]: 6.9% | inhibition [2]: 9.5% | inhibition [3]: 4.3% | inhibition [4]: 4.2% | inhibition [5]: 3%

Cc1ccn2cc(-c3nonc3C)cc2c1
inhibition [1]: 47.6% | inhibition [2]: 77% (active) | inhibition [3]: 95.7% (active) | inhibition [4]: 73.7% (active) | inhibition [5]: 33%

COc1ccc(-n2ncc3c(SCC(=O)NNC(C)=O)ncnc32)cc1
inhibition [1]: 11.5% | inhibition [2]: 48.8% | inhibition [3]: 11.2% | inhibition [4]: 51.3% (active) | inhibition [5]: 5.9%

Oc1ccc(N=Cc2sc3ccccc3c2Cl)cc1
inhibition [1]: -10.7% | inhibition [2]: -2.2% | inhibition [3]: 49.3% | inhibition [4]: 1.9% | inhibition [5]: 20.8% | inhibition [6]: 14.4% | activation (fluorescence interference) [7]: 5.12%

COc1ccc(C(=O)Nc2ccc(F)cc2F)cc1
inhibition [1]: -4.2% | inhibition [2]: 60.2% (active) | inhibition [3]: 87.6% (active) | inhibition [4]: 87.1% (active) | inhibition [5]: 67.9% (active)

Brc1ccc2nc(N3CCCC3)sc2c1
inhibition [1]: 83.5% (active) | inhibition [2]: 95.8% (active) | inhibition [3]: 102% (active) | inhibition [4]: 81.3% (active) | inhibition [5]: 38.6%

COc1ccc(CNC(=O)COc2ccccc2C(=O)c2cnn(-c3ccccc3)c2)cc1OC
inhibition [1]: 77.7% (active) | inhibition [2]: 76.1% (active) | inhibition [3]: 89.2% (active) | inhibition [4]: 61.9% (active) | inhibition [5]: 65.5% (active)

CCC(=O)NC(Nc1cc(C)ccn1)(C(F)(F)F)C(F)(F)F
inhibition [1]: -4.5% | inhibition [2]: -2.4% | inhibition [3]: -0.5% | inhibition [4]: 8.4% | inhibition [5]: 4.2%
